Screening results (PubChem BioAssay)
Compounds with a hit are over-represented: about 1.1% of the library has one in this group of screens.
LRH-1 inv ag: suppresses constitutive activity of human LRH-1 | O00482 | HEK293T StAR-luciferase reporter, LRH-1 transfected, 24 h | inhibition, % at 3.6 µM | actives 0.13% (n = 360,000);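 active means inhibition above the mean inhibition of all tested compounds plus 3 SD, cut at about 73% in these data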;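 further: 0% = DMSO wells and 100% = reporter-only cells lacking LRH-1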
NCOA2 inhibitor: human SRC2 (NCOA2) inhibition; Q15596; HEK293 GAL4-SRC2 luciferase reporter, luminescence; inhibition, % at 9 µM; actives 0.17% (n = 370,000); AID 651957;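 active means inhibition above the mean inhibition of all tested compounds plus 3 SD, set per campaign, cut at about 52% in these data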;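 further: 0% = DMSO treated cells and 100% = cells given Gossypol at 36 µM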
SRC3 inh: inhibits human SRC3 coactivator; actives 0.17% (n = 360,000); AID 588352; inhibition, % at 3.6 µM; Q9Y6Q9; HEK293 GAL4-SRC3 luciferase reporter, luminescence;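 active means inhibition above a per-campaign cutoff, the mean of all compounds plus 3 SD, cut at about 60% in these data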;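 further: 0% = DMSO-treated cells and 100% = gossypol-treated cells at 36 µM; higher means less SRC3-driven luciferase light from the GAL4 reporter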
NR2F2 inh: blocks human COUP-TFII nuclear receptor. P24468. inhibition, % at 8.6 µM. actives 0.7% (n = 370,000). HEK293T NGFI-A luciferase reporter, luminescence. AID 686940;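 active means inhibition above a per-plate cutoff, mean inhibition of test wells between control levels plus 3 SD, cut at about 38% in these data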;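 further: cells cotransfected with COUP-TFII expression vector driving the NGFI-A reporter; 0% = median of COUP-TF2 test wells and 100% = reporter-only cells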
GalR3 antagonist: blocks the human galanin receptor 3; inhibition, % at 3 µM; actives 0.44% (n = 360,000); O60755; HEK293 GalR3-CNG cAMP membrane potential fluorescence; galR3 body fused to GalR1 C-terminus;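 active means inhibition above the screen-wide average plus 3 SD, cut at about 13% in these data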;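 further: forskolin and galanin both at EC90 stimulate the cells; cAMP rise reported by CNG channel membrane potential dye signal; 0% = forskolin plus galanin with DMSO and 100% = forskolin alone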
SRC1 inh: human NCOA1 inhibition | Q15788 | HEK293 GAL4-SRC1 luciferase reporter, luminescence | inhibition, % at 3.6 µM | actives 0.12% (n = 360,000) | AID 588354;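 active means inhibition above the campaign mean plus 3 SD, with each screening campaign given its own cutoff, cut at about 60% in these data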;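 further: 0% = DMSO treated cells and 100% = gossypol at 36 µM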
VP16 Luc counter: VP16 inhibition counter-screen for COUP-TFII; actives 25% (n = 2,500); AID 687007; HEK293 Gal4-VP16 luciferase reporter, luminescence; shares compounds with NR2F2 inh; inhibition, % at 8.5 µM; in the data active means inhibition above about 13%
NR2F2 inh conf: COUP-TFII (NR2F2) inhibition, confirmation assay; inhibition, % at 8.5 µM; shares compounds with NR2F2 inh; AID 687008; actives 45% (n = 2,500); HEK293 NGFI-A luciferase reporter, luminescence;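 active means mean inhibition over three repeats above a set limit taken from the earlier primary screen, cut at about 38% in these data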;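 further: 100% = cells given the luciferase reporter alone without the COUP-TF2 vector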
Starred values were filed as active, the others as inactive; nt = no result given.

SMILES	LRH-1 inv ag	NCOA2 inhibitor	SRC3 inh	NR2F2 inh	GalR3 antagonist	SRC1 inh	VP16 Luc counter	NR2F2 inh conf
COCCn1c(C)cc(C2=NNC(=Nc3ccc(Cl)cc3Cl)SC2)c1C	12	11	4	-5	-6	-8	nt	nt
CC(=O)N(Cc1cc2c(C)cc(C)cc2[nH]c1=O)C1CCCCC1	16	-2	20	6	-4	-2	nt	nt
CCOC(=O)[C@]12CCC=C1N(Cc1cccc3ccccc13)C(=O)[C@H](CC(=O)N1CCC(c3ccccc3)CC1)C2	-14	-17	nt	13	-7	nt	nt	nt
NC(=O)c1sc2nc3c(c(-c4cccs4)c2c1N)CCCCC3	14	46	67*	43*	-2	69*	14*	32
Cc1nc(S(=O)(=O)Cc2ccccc2)nc2c1CCC2	-17	0	-12	-3	5	-5	nt	nt
Cc1ccc(-n2c(C)c([N+](=O)[O-])c3ccc(O)c(CN(C)C)c32)cc1	-10	36	42	43*	-4	49	14*	21
CCC(C)(C)c1ccc(OCCCC[n+]2ccc(C)cc2)c(C(C)(C)CC)c1	nt	4	nt	27	2	nt	nt	nt
CC1(C)C(=O)Nc2ccccc2N1C(=O)COc1ncnc2c(Cl)cc(Cl)cc12	8	-27	7	11	-4	3	nt	nt
COc1cc(C#Cc2c(-c3cncn3C)n(C)c3ccc(-c4cnc(OC)nc4)cc23)cc(OC)c1	12	21	25	45*	-5	13	-8	-1
CCOCc1nc(N)nc(N)c1-c1cccc(Cl)c1	23	-7	-12	57*	-5	-13	-11	-4
COc1ccc(C2=Nn3c([n+](C)c4ccccc43)SC2)cc1	67	-31	54	73*	-3	37	10	65*
CCN(CC)S(=O)(=O)c1ccc(Cl)c(NC(=S)NC(=O)C2CCCC2)c1	10	21	-1	44*	0	5	2	21
Cc1sc(NC(=O)c2ccco2)c(C(c2cccnc2)N2CCC(C)CC2)c1C (stereo not drawn)	29	10	27	51*	-4	31	2	49*
CCC1=C(CC2NCCc3ccccc32)CC2c3cc(OC)c(OC)cc3CCN2C1 (stereo not drawn)	88*	55*	82*	67*	-6	73*	-13	54*
COc1ccc(CCNC(=O)C(C)n2nc(C)c3c(C)n(-c4ccc(C)cc4)nc3c2=O)c(OC)c1 (stereo not drawn)	37	9	35	61*	-10	17	4	62*
CCCCCCC(=O)N(O)C1CC(=O)N(c2ccc(F)cc2)C1=O (stereo not drawn)	-2	28	27	38*	0	2	-4	44*
CC(=O)CSc1ccc(-c2nc3ccccc3[nH]2)cn1	-138	-3	-65	-3	-7	-90	nt	nt
O=C(CCC(=O)Nc1nnc(C2CCCCC2)s1)NCc1cccs1	-1	16	-5	-2	-3	-2	nt	nt
O=C(Cc1ccc(Cl)cc1Cl)Nc1ccncc1	58	18	20	50*	0	8	-2	37
CCOC(=O)Cc1csc(NC(=S)NC(=O)c2ccccc2Br)n1	-9	8	-20	-9	2	-4	nt	nt
c1ccc2c(-c3cnc4cccnn34)cncc2c1	2	10	17	-6	-2	-55	nt	nt
O=C(NC1CCS(=O)(=O)C1)C1CCCCN1S(=O)(=O)c1ccc(Cl)cc1 (stereo not drawn)	4	7	-3	7	-3	-1	nt	nt
COc1ccccc1NC(=O)Nc1cc(C(C)C)ccc1C	13	-3	2	-2	-10	11	nt	nt
O=C(CN1CCOCC1)Nc1nc(-c2ccc3c(c2)CCN3S(=O)(=O)c2ccccc2)cs1	-3	16	25	42*	1	9	0	15
CCOC(=O)C(CC)Sc1nc2c(c(=O)[nH]c(=O)n2C)n1C/C=C(/C)Cl (stereo not drawn)	10	5	0	6	6	-7	nt	nt
SMILES	LRH-1 inv ag	NCOA2 inhibitor	SRC3 inh	NR2F2 inh	GalR3 antagonist	SRC1 inh	VP16 Luc counter	NR2F2 inh conf
Nc1ccn(C2OC(CO)C(O)C2O)c(=O)n1 (stereo not drawn)	2	-7	29	3	0	43	nt	nt
Cc1ccc(C)c(N2CCN(C(=O)C34CC5CC(C3)CC(n3nnc(C)n3)(C5)C4)CC2)c1	-6	4	37	47*	1	-2	-3	22
O=C(CSc1ncccc1C(=O)O)Nc1ccc2c(c1)OCCO2	50	48	19	55*	-9	15	-6	-4
COC(=O)CC1c2cc(OC)c(OC)cc2CC(=O)c2cc(OC)c(OC)cc21 (stereo not drawn)	-18	-10	13	1	-3	-8	nt	nt
CCCCN(C)c1nc(C)nc2c1nnn2Cc1ccccc1	nt	7	nt	6	nt	nt	nt	nt
N#Cc1ccccc1COc1ccc(/C=C/C(=O)O)cc1	27	69*	14	68*	-4	5	63*	51*
CC(C)(C)c1ccc(Oc2ccc(NC(=O)c3ccco3)cn2)cc1	-7	41	32	43*	-6	-2	29*	59*
O=[N+]([O-])c1cccnc1Oc1cc(Cl)c(Cl)cc1Cl	2	-3	2	-8	-5	-4	nt	nt
CN1/C(=C\P(=O)(N(C)C)N(C)C)C(C)(C)c2ccccc21	26	5	12	46*	-5	4	-6	0
COc1ccc(-c2c[n+]3c(n2-c2ccccc2)SCC3)cc1	25	14	39	57*	0	26	10	29
CC(CCCC(C)(C)O)NC(=O)c1ccc2oc(CCc3ccccc3)nc2c1 (stereo not drawn)	4	4	-17	7	0	-7	nt	nt
COc1ccc(-c2noc(CCCC(=O)NC3CCCC3)n2)cc1	45	53*	15	54*	-8	20	11	21
CN(CC(=O)Nc1ccccc1Cl)C(=O)c1cccc(S(=O)(=O)N2CCN(c3ccccc3)CC2)c1	10	-5	10	43*	-8	2	6	19
Cc1nc(N)nc(N)c1/C=C/C(C)(C)c1ccc(Cl)cc1	45	22	49	47*	-11	70*	28*	23
COc1ccc(OC(=O)C(C)N2C(=O)c3ccccc3C2=O)cc1 (stereo not drawn)	-6	8	-5	21	-9	13	nt	nt
CCCC1CCC2(CCCN2CCOC(=S)Nc2ccccc2OC)CC1 (stereo not drawn)	nt	nt	nt	51*	nt	nt	2	8
Cc1n[nH]c(=S)n1/N=C/c1ccccc1	3	6	8	4	1	1	nt	nt
CCN(C(=O)CCS(=O)(=O)c1cccc2nonc12)c1ccc(F)cc1	6	-17	6	12	-4	6	nt	nt
